About 8,600 (12%) of roughly 69,000 compounds showed an effect of 50% or more. Only a selection was taken, and strong results are over-represented in it overall.

This experiment relates to Plasmodium berghei. Put plainly: Screen against P. berghei liver stage (PbLuc), transformed with Luciferase, at 10uM. Type of experiment: functional, HepG2. To be noted: tested at 10 uM.
As to `CC(C)CN1CCCC1c1cc[nH]n1` (centres undefined), the INHIBITION was determined as 52.7%. The value for `CC(=O)c1ccc(OCC(=O)NS(=O)(=O)c2cccnc2)cc1` was 35.9%. Then `NCc1n[nH]c(-c2ccc(F)cc2)n1`, with -19.7%; and `CCOc1ncccc1NC(=O)N1CCOCC1C` (centres undefined), with 52.2%; and `CN1CCOC(c2cncc(CCC(N)=O)n2)C1` (centres undefined), with -0.232%.

Regarding `COCC(=O)N1CCC(c2nccnc2Oc2cccnc2C)CC1`, the INHIBITION was 50.4%. Take `COC(=O)C1=C(C)N=C2SCC(=O)N2C1c1cn(C)nc1C` (centres undefined): the INHIBITION was 12.6%. Then `O=c1c2c[nH]c(N3CCOCC3)nc-2cn1-c1ccc2c(c1)OCO2`, with -21.5%; and `COc1ccccc1OCCNCc1c(C(C)C)nn(C)c1N(C)C`, with 31.3%; and `Cc1cnn(CC2CN(Cc3nc(-c4ccsc4)no3)CCO2)c1` (centres undefined), with 49.75%. `O=C(C1CCOCC1)N1C[C@@H]2[C@@H](C1)OCC(=O)N2Cc1ccncc1`: the INHIBITION is -46.5%. Then `O=C(CSCC1CC1)N1CCCN(Cc2ccc(F)cc2)CC1`, with 23.9%; and `C[C@@H]1CN(Cc2ccoc2)C[C@]12CCN(CC(=O)N(C)C)C2=O`, with 23.5%; and `CN(C)c1ccc(CNC2=NCCCN2)cc1`, with 75.8%.

Consider `O=C(O)COc1ccc(Cl)cc1CN1CCC2(CCNCC2)CC1`, for which the INHIBITION was 5.46%. Then `c1cc(CNCC2CNc3ccnn3C2)cc(N2CCOCC2)n1` (centres undefined), with 62.1%; and `O=C(Nc1cccnc1)C1CCN(c2cc(-n3ccnc3)ncn2)CC1`, with 31.3%; and `CCc1ccc2nc(C)cc(C(=O)N[C@@H]3C[C@@H](CO)N(C)C3)c2c1`, with 22.1%.

For `O=C(NC1CC1)N1CCCC2(CCCCN2)C1` (centres undefined), the INHIBITION is 13.7%. Then `CC(C)c1sc(Br)nc1C(=O)NCc1ccncc1`, with 45.3%; and `O=C(CCc1ccc(Cl)cc1)N[C@@H]1CC[C@@H](O)[C@@H]1O`, with 45.75%. As for `Cc1nccn1C1CCCN(C(=O)c2ccc3c(c2)OCCCO3)C1` (centres undefined), the INHIBITION was found to be 47%.

On to `O=C(CCC(F)(F)F)N1CCN(Cc2ccncc2)[C@@H]2CS(=O)(=O)C[C@@H]21`, for which the INHIBITION was 42.1%. The value for `CCc1ccc(CN2CCC3(CC2)NC(=O)CC3c2ccncc2)o1` (centres undefined) was 21.6%. Take `CC(C)n1ccnc1C1CCCN(c2cc(C(=O)NC3CC3)ccn2)C1` (centres undefined): the INHIBITION came out at 31.2%. The value for `Cc1c(C(=O)NCCC(C)C)nnn1-c1cccc2c1CCN(C)C2` was 36.3%; that for `COc1cccc(CNC(C)c2ccc(-n3ccnc3)cc2)c1O` (centres undefined) was 43.4%.

Consider `CCc1nnc(C2Cc3ccccc3CN2Cc2cc(C)on2)o1` (centres undefined), for which the INHIBITION is 68.1%. As to `COc1ccccc1CC(=O)N1CCC(NCc2ccc(C)o2)CC1`, the INHIBITION stood at 29.375%.

Turning to `COc1ccc(COCC(=O)N2CCC(c3nncn3C)CC2)cc1`, the INHIBITION was determined as 39.2%. On to `CC(=O)N1CC2(CCN(C(=O)c3ccoc3)C2)C1`, for which the INHIBITION was 27.6%. For `CC(C)N(C)S(=O)(=O)c1ccc2c(c1)CCN(C(=O)c1ccccn1)C2`, the INHIBITION is listed as -12.1%. `CC(=O)N1CCOC(c2cncc(CCC(N)=O)n2)C1` (centres undefined): the INHIBITION is 10.9%. For the compound `CN(C)CC1(O)CCN(Cc2cnc3c(-c4ccccc4)cnn3c2)C1` (centres undefined), the INHIBITION was 20.2%. Then `COCCN1CCCC12CCN(Cc1cccnc1OC)CC2`, with 26%; and `CCC(=O)Nc1nnc(CCOc2ccc(OC)cc2)s1`, with 40%. Consider `Cc1noc(-c2cccnc2N(C)Cc2ccc([S+](C)[O-])cc2)n1` (centres undefined), for which the INHIBITION was 79.9%. With `O=C(OC1CCC1)c1ncccc1OCC(F)(F)F`, the INHIBITION amounted to 8.08%.

For `CCN1C(=O)CCC12CCCN(CCc1ccccc1)C2` (centres undefined), the INHIBITION is recorded as 0.112%. As to `O=C(NC1CC(F)(F)C1)[C@]12COC[C@H]1CN(Cc1ccccc1)C2`, the INHIBITION is on record as 61.1%. `CC(NC(=O)C1CC1)C(=O)N(C)Cc1ccsc1` (centres undefined): the INHIBITION was 16.1%. As to `Cc1cccc(CNC(C)c2ccc(OCC(=O)NC3CC3)cc2)c1` (centres undefined), the INHIBITION was found to be 15.3%.

Consider `CCNC(=O)CN1CCc2c(Br)ccc(F)c2C1`, for which the INHIBITION is reported as -18.3%. Then `O=C(CCOc1ccccc1)N1CCC(Nc2cccnn2)CC1`, with 50.4%; and `COc1cccc(N2CCN(CC(O)c3ccc(C)cc3)CC2)c1` (centres undefined), with 17.4%; and `CC(=O)N1CCC2(CCCN(S(=O)(=O)c3ccc(F)cc3)C2)C1` (centres undefined), with -4.82%. Then `CC(C)(C)Oc1ccc(NCC(=O)NCc2ccco2)cc1`, with 16.1%; and `CCC(C)N(Cc1cccnc1)C(=O)c1ccc(NS(=O)(=O)CC)cc1` (centres undefined), with 18.8%; and `COc1cccc(OCc2cc(C(=O)NC[C@H]3CCCN3)n[nH]2)c1`, with 25.4%.

Turning to `COC1COC2(CCN(Cc3ccccc3C)CC2)C1` (centres undefined), the INHIBITION was determined as 37.1%. For the compound `Cc1cccc(N2CCN(C(=O)NC(C)c3nncn3C)CC2)c1C` (centres undefined), the INHIBITION is given as -48.4%. The value for `O=C1CC2(CCN(Cc3cccnc3)C2)CN1c1ccc2c(c1)OCO2` (centres undefined) was 22.9%.

With `O=S(=O)(C1CC1)N1CCc2c(CN3CCOCC3)cncc2C1`, the INHIBITION is recorded as 12.6%.

As to `O=C(Nc1cccnc1)C1=Cc2ccccc2OC1`, the INHIBITION came out at -25%. Then `O=C1[C@H]2CN(Cc3ccoc3)C[C@H]2CN1CCN1CCCC1`, with 3.81%. Regarding `Cc1ccsc1CNC(=O)c1ccc2c(c1)CCC(=O)N2`, the INHIBITION is -20.8%. On to `Cc1cnc(N2CCOC3(CCCN(c4ncccn4)C3)C2)nc1` (centres undefined), for which the INHIBITION is reported as 0.804%. On to `COCC1CN(C(=O)CC2Cc3ccccc3C2)Cc2c1cnn2C` (centres undefined), for which the INHIBITION came to 59%.

For `O=C(c1cscn1)N1CCC(Cc2cnc3[nH]ccc3c2)C1` (centres undefined), the INHIBITION was -14.1%.

With `O=C(c1cc(Cl)c[nH]1)N(CCCO)Cc1cccnc1`, the INHIBITION is 39%. Consider `O=c1c2ccccc2ncn1Cc1cc(C2CC2)[nH]n1`, for which the INHIBITION amounted to 18.5%. Then `CC(NC(=O)NCCn1ccnc1)c1ccc2c(c1)CCC(=O)N2` (centres undefined), with -15.5%; and `Cc1[nH]c2c(C)ccc(C)c2c1CC(=O)NCCCNc1cccnc1`, with 36.7%. For `Cc1ccsc1C(=O)NC(C)c1ccc2c(c1)CCC(=O)N2` (centres undefined), the INHIBITION is listed as 11.7%.

In the case of `O=C(c1ccc(S(=O)(=O)NCC(F)F)cc1)N1C[C@H]2CNC[C@H]2C1`, the INHIBITION is given as 69.3%. In the case of `Cc1ncc2c(c1CNC(=O)C1(C)CCCO1)CCNC2` (centres undefined), the INHIBITION amounted to 56.3%. Then `CC(C)N(C)Cc1nnn2c1CN(Cc1cccnc1)CCC2`, with -50.9%; and `Cc1cccc(S(=O)(=O)NC(=O)CN(C)Cc2ccccc2)c1`, with 55.1%; and `CCCn1ncc(CN(Cc2cccnc2)Cc2ccsc2)c1C`, with 22.9%. Take `O=C(c1ccoc1)N1CCC2(CC1)COC(COc1ccccn1)C2` (centres undefined): the INHIBITION is listed as 73.6%. The value for `CS(=O)(=O)NC1CCCN(C(=O)NCc2ccccc2Cl)C1` (centres undefined) was 25.4%; that for `O=C(NCc1cncc2c1CCN(Cc1ccoc1)C2)C1CC1` was 5.96%; that for `CC(C)NC(=O)C1(CC2CC(c3ccc(F)cc3)=NO2)CCNCC1` (centres undefined) was 65.7%. Then `CCc1nccn1-c1nccnc1C1CCN(C(=O)COC)CC1`, with 67.7%.

The values above are taken from ChEMBL document CHEMBL4513216, “Probing the Open Global Health Chemical Diversity Library for Multistage-Active Starting Points for Next-Generation Antimalarials” (ACS Infect Dis, 2020).
